A short description of assay [1]: CEETOX_H295R_OHPREG: CeeTox H295R High-throughput Steroidogenesis Assay for OH-Pregnenolone (OHPREG) (AID 2283434; active = hit-call score of the fitted dose curve at least 0.9, where 1 is the maximum; inactive = score below 0.9). The settings on record: actives raise or lower the signal. A digest of the protocol:
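H295R, 10 uM forskolin pre-stim 48 h; test chemical 48 h, 0.1% DMSO final. MTBE extraction, reverse-phase C18 HPLC-ESI+ MS/MS of medium. Gain/loss vs DMSO; viability by MTT in same wells.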

Assay [2] in a line: CEETOX_H295R_OHPROG: CeeTox H295R High-throughput Steroidogenesis Assay for OH-Progesterone (OHPROG) (AID 2283435; active = hit-call score of the fitted dose curve at least 0.9, where 1 is the maximum; inactive = score below 0.9;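 for AC50: human adrenal H295R cells primed 48 h with 10 µM forskolin; 17alpha-hydroxyprogesterone secreted into medium measured by HPLC-MS/MS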). To be noted: actives raise or lower the signal. A digest of the protocol:
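Human adrenocortical H295R cells, passage 10 or lower, were treated with chemical for 48 h after forskolin priming, and hormone output in the medium was quantified by LC-MS/MS.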

The nature of assay [3]: CEETOX_H295R_CORTIC: CeeTox H295R High-throughput Steroidogenesis Assay for Corticosterone (CORTIC) (AID 2283437; active = hit-call score of the fitted dose curve at least 0.9, where 1 is the maximum; inactive = score below 0.9;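 note: corticosterone secreted into medium quantified by mass spectrometry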;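 for AC50: human H295R adrenal cells prestimulated with forskolin before chemical exposure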). To be noted: actives raise or lower the signal. A digest of the protocol: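 48 h forskolin (10 uM) prestim, then 48 h chemical exposure, final DMSO 0.1%. Readout: corticosterone in medium by LC-MS/MS after MTBE extraction. Gain/loss fit vs DMSO; MTT viability in same wells.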

Assay [4] in a line: CEETOX_H295R_CORTISOL: CeeTox H295R High-throughput Steroidogenesis Assay for Cortisol (AID 2283438; active = hit-call score of the fitted dose curve at least 0.9, where 1 is the maximum; inactive = score below 0.9;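 note: cortisol secreted into medium quantified by LC-MS/MS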). The settings on record: actives raise or lower the signal. A digest of the protocol: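 Steroidogenesis in H295R, per modified OECD 456: 48 h forskolin (10 uM), then 48 h exposure, 0.1% DMSO. Cortisol by extraction and tandem MS; viability by MTT (570/650 nm); cytotoxic chemicals diluted and re-tested.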

Assay [5] can be described thus: CEETOX_H295R_DOC: CeeTox H295R High-throughput Steroidogenesis Assay for DOC (AID 2283439; active = hit-call score of the fitted dose curve at least 0.9, where 1 is the maximum; inactive = score below 0.9). To be noted: actives raise or lower the signal. The essentials:
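H295R, fsk 10 uM ×48 h pre, cmpd ×48 h (0.1% DMSO). Media → MTBE extr. → LC-MS/MS, DOC. Bidirectional fit vs DMSO; MTT viability same wells, re-test diluted if <70%.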

Assay [6] in a line: CEETOX_H295R_ESTRADIOL: CeeTox H295R High-throughput Steroidogenesis Assay for Estradiol (AID 2283440; active = hit-call score of the fitted dose curve at least 0.9, where 1 is the maximum; inactive = score below 0.9;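 note: estradiol secreted into medium quantified by LC-MS/MS after dansyl derivatisation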). The settings on record: actives raise or lower the signal. The essentials:
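H295R, 48 h forskolin (10 uM) prestim → 48 h compound, 0.1% DMSO final. Estradiol in medium: MTBE extraction, dansyl chloride derivatization, LC-MS/MS. Fit bidirectional vs DMSO baseline; MTT viability in same wells.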

Assay [7] in a line: CEETOX_H295R_ESTRONE: CeeTox H295R High-throughput Steroidogenesis Assay for Estrone (AID 2283441; active = hit-call score of the fitted dose curve at least 0.9, where 1 is the maximum; inactive = score below 0.9;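 note: estrone secreted into medium measured by LC-MS/MS after dansyl derivatization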). The settings on record: actives raise or lower the signal. The essentials: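 Forskolin-stimulated H295R cells are treated 48 h with chemical, and estrone in the medium is measured by LC-MS/MS. Activity is fitted in both directions relative to DMSO controls, with chemicals diluted until MTT viability reaches at least 70%.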

A short description of assay [8]: CEETOX_H295R_PROG: CeeTox H295R High-throughput Steroidogenesis Assay for Progesterone (PROG) (AID 2283442; active = hit-call score of the fitted dose curve at least 0.9, where 1 is the maximum; inactive = score below 0.9;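 for AC50: human H295R adrenal cells primed with 10 µM forskolin before dosing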). The settings on record: actives raise or lower the signal. The essentials:
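Progesterone read-out: HPLC-MS/MS on MTBE extracts of conditioned medium after 48 h chemical exposure of forskolin-primed (10 uM, 48 h) H295R cells. Gain or loss of signal was fitted relative to DMSO baseline.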

Assay [9] can be described thus: ATG_XTT_Cytotoxicity: Cytotoxicity Assessment in the Attagene TRANS-FACTORIAL HepG2 Assay (AID 2283584). The essentials:
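XTT readout of cell number in transfected HepG2 cells, 24 h post-dosing; DMSO serves as negative control and baseline, with activity taken as loss of viability signal.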

The nature of assay [10]: TOX21_p53_BLA_p2_viability: Viability Assessment in the Tox21 HCT-116 p53 Agonism Beta-lactamase Assay, Phase 2 (AID 2283591).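 Note: actives lower the ATP signal meaning cytotoxicity.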 The essentials:
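HCT116 p53-bla cells, 4000/well, dosed after 5 h plating (217-fold dilution of DMSO stocks) and incubated 16 h at 37C. Viability taken as cellular ATP by CellTiter-Glo luminescence after 30 min RT; signal loss marks cytotoxicity.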

The nature of assay [11]: TOX21_p53_BLA_p3_viability: Viability Assessment in the Tox21 HCT-116 p53 Agonism Beta-lactamase Assay, Phase 3 (AID 2283593).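 Note: cells exposed to compound for 16 h before reading.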 The essentials: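 HCT116 cells, 4000/well, dosed 5 h after plating by pin transfer (217-fold dilution from DMSO stock) and incubated 16 h at 37C, 5% CO2. Viability read as ATP luminescence with CellTiter-Glo after 30 min at room temperature.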
In assay [12] the target is Cellular tumor antigen p53 (Homo sapiens) (UniProt P04637). Nature of the assay: TOX21_p53_BLA_p3_ratio: Tox21 HCT-116 p53 Agonism Beta-lactamase Assay, Ratio, Phase 3 (AID 2283596). A digest of the protocol: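 Cells were seeded at 4000/well, rested 5 h at 37C, then dosed with DMSO compound solutions (217-fold dilution) for 16 h. CCF4-AM substrate was loaded for 2 h at room temperature, and the 460/530 nm emission ratio was fitted for gain of signal versus DMSO.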

The nature of assay [13]: TOX21_p53_BLA_p4_viability: Viability Assessment in the Tox21 HCT-116 p53 Agonism Beta-lactamase Assay, Phase 4 (AID 2283597).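 Note: hits lower the luminescence signal meaning cytotoxicity.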 A digest of the protocol:
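ATP content by CellTiter-Glo luminescence, 30 min RT, read after the beta-lactamase ratio step. Cells: HCT116, 4000/well, compound added after 5 h, exposure 16 h at 37C. Signal loss = reduced viability.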

The target in assay [14] is Cellular tumor antigen p53 (Homo sapiens) (UniProt P04637). Put plainly: TOX21_p53_BLA_p5_ratio: Tox21 HCT-116 p53 Agonism Beta-lactamase Assay, Ratio, Phase 5 (AID 2283599). A digest of the protocol:
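HCT-116 p53-bla cells (4000/well) plated 5 h, dosed with compound (217-fold DMSO dilution) for 16 h at 37 C; CCF4-AM substrate 2 h at room temperature. Activity is the 460/530 nm emission ratio (405 nm excitation), fitted in gain-of-signal direction versus DMSO.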

Assay [15] is described as follows: TOX21_p53_BLA_p5_viability: Viability Assessment in the Tox21 HCT-116 p53 Agonism Beta-lactamase Assay, Phase 5 (AID 2283600). A digest of the protocol:
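ATP luminescence (CellTiter-Glo, 30 min, RT) served as the viability read-out, with loss of signal indicating cytotoxicity. Compounds in DMSO were pinned at a 217-fold dilution onto 4000 cells/well and incubated 16 h, 37C.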

Assay [16] has as its target Cellular tumor antigen p53 (Homo sapiens) (UniProt P04637). Put plainly: TOX21_p53_BLA_p4_ratio: Tox21 HCT-116 p53 Agonism Beta-lactamase Assay, Ratio, Phase 4 (AID 2283601). The essentials: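 HCT-116 p53 beta-lactamase reporter cells (4000/well) preincubated 5 h, then compound (217-fold dilution of DMSO stock) for 16 h at 37C. CCF4-AM substrate added 2 h at room temperature; 460/530 nm emission ratio fitted upward versus DMSO.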

Assay [17] relates to Thyroperoxidase (TPO), gene 54314. Nature of the assay: CCTE_Simmons_AUR_rTPO: CCTE's Amplex UltraRed Assay for Thyroperoxidase (TPO) Inhibition, Simmons Lab (AID 2283662).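 Note: potency for loss of signal meaning inhibition of peroxidase activity.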 A digest of the protocol:
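Endpoint is decreased Amplex UltraRed fluorescence after a 30-min, 37C reaction of rat thyroid microsomes with 300 uM H2O2. Eight test concentrations (5 nM–87.5 uM final) in 0.5% DMSO, three biological replicates each.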

Assay [18] is described as follows: CEETOX_H295R_ANDR: CeeTox H295R High-throughput Steroidogenesis Assay for Androstenedione (ANDR) (AID 2283436; active = hit-call score of the fitted dose curve at least 0.9, where 1 is the maximum; inactive = score below 0.9;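 note: human H295R adrenal cells exposed for 48 h with androstenedione measured in medium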). The settings on record: actives raise or lower the signal. The essentials:
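48 h chemical exposure, H295R cells, DMEM/F12 + ITS+ and Nu-Serum. Medium androstenedione: MTBE extraction, C18 reverse-phase HPLC, ESI+ MS/MS. Fit bidirectional vs DMSO; MTT viability in same wells.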

The nature of assay [19]: CEETOX_H295R_TESTO: CeeTox H295R High-throughput Steroidogenesis Assay for Testosterone (TESTO) (AID 2283457; active = hit-call score of the fitted dose curve at least 0.9, where 1 is the maximum; inactive = score below 0.9). To be noted: actives raise or lower the signal. The essentials: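 Readout: testosterone quantified by HPLC-MS/MS (C18, ESI positive) after MTBE liquid-liquid extraction of culture medium. Cells were H295R, 48 h chemical exposure per OECD 456 with modifications. Gain or loss of signal fitted relative to DMSO.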

In assay [20] the target is Cellular tumor antigen p53 (Homo sapiens) (UniProt P04637). Put plainly: TOX21_p53_BLA_p2_ratio: Tox21 HCT-116 p53 Agonism Beta-lactamase Assay, Ratio, Phase 2 (AID 2283592). The essentials:
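Readout: blue/green (460/530 nm) FRET emission ratio after 2 h CCF4-AM loading at room temperature, excitation 405 nm. HCT116 p53 bla cells, 16 h compound exposure at 37C, 5% CO2; agonist direction fitted against DMSO baseline.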

Structures are written as SMILES. Inconclusive results are not listed. Calls of active or inactive are those of the source. Rule for the calls, unless noted: active = hit-call score of the fitted dose curve at least 0.9, where 1 is the maximum; inconclusive = response in the unintended direction; inactive = score below 0.9.

Chain of Cellular tumor antigen p53 (Homo sapiens) (P04637 whole entry, looked up): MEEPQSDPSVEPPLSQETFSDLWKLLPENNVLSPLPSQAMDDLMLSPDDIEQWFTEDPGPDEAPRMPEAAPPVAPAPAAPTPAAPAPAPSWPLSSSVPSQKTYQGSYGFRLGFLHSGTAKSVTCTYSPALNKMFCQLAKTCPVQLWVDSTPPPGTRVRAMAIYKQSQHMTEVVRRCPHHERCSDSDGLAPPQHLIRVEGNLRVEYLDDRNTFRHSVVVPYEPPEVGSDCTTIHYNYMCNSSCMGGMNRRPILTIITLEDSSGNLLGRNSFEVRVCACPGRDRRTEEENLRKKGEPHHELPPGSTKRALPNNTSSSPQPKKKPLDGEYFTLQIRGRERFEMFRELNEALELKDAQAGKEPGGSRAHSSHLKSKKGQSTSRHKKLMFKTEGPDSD

As for `CC(Cc1ccc(O)c(O)c1)C(C)Cc1ccc(O)c(O)c1` (stereo not given), the molecule was classed as inactive in assay [1], in assay [6], in assay [7], in assay [9] and in assay [15]. In addition, the AC50 in [2] was 4.19 µM (active); in [3], 12.7 µM (active); in assay [4], 78.3 µM (active); in assay [5] it was 11.7 µM (active); in assay [8] it was 13.9 µM (active); in assay [10], 63.6 µM (active). Also, the AC50 in assay [11] is 86.7 µM (active); in assay [12] it was 75.1 µM (active); in assay [13], 46.1 µM (active); in assay [14] it was 81.3 µM (active); in assay [16] it was 75.5 µM (active); in assay [17], 0.55 µM (active).
As for `CS(C)(=O)=O`, the outcome in [9] was inactive.
Same read-out and setting: next, `CCCCCCCOC(=O)c1ccccc1C(=O)OCCCCCCC`: “inactive”.
Regarding `Cc1cccc(N(C)C)c1`, the molecule was called inactive in assay [1], in [2], in [18], in [3], in assay [4] and in assay [5]. Also, the result in [6], in assay [7], in [8], in assay [19] and in assay [9] was inactive.
In the case of `CCCCOCCOCCOC(=O)CCCCC(=O)OCCOCCOCCCC`, the outcome in [9] was inactive.
`Nc1ccc([N+](=O)[O-])cc1O`: the molecule was classed as inactive in [9], in assay [10], in assay [20], in assay [11], in assay [12] and in assay [13]. In addition, the outcome in assay [14], in assay [15] and in assay [16] was inactive.
On to `COC(OC(C)=O)c1ccccc1` (stereo not given), for which the outcome in assay [9] was inactive.
With `c1ccc(B(c2ccccc2)c2ccccc2)cc1`, the AC50 in assay [1] was 15 µM (active); in assay [5] it was 8.03 µM (active); in assay [8] it was 12.6 µM (active); in assay [17], 29.2 µM (active). Further, the result in assay [2], in assay [3], in [4], in assay [9], in assay [10] and in [11] was inactive. For the same molecule, the molecule was called inactive in assay [13], in assay [14], in assay [15] and in [16].
Take `CCc1c(Br)c(Br)c(Br)c(Br)c1Br`: the molecule was called inactive in assay [9].
`FC(F)(F)C(F)(F)C(F)(F)C(F)(F)CCI`: the result in [12], in assay [14], in assay [15] and in assay [16] was inactive.
For `CNC(=S)NC`, the result in assay [9], in assay [10], in [20], in [11], in assay [14] and in [15] was inactive. For the same molecule, the outcome in [16] was inactive. In addition, the AC50 in [13] is 46.1 µM (active).
For the molecule `CC/C=C\CCOC(=O)c1ccccc1`, the result in assay [9], in [20], in [12], in [13], in [14] and in assay [16] was inactive.
As for `O=C(OCCOCCOCCOC(=O)c1ccccc1)c1ccccc1`, the result in assay [9], in assay [10], in assay [20], in assay [15] and in assay [16] was inactive. The AC50 in assay [14] was 82.1 µM (active).

The values are drawn from PubChem BioAssay (EPA / NIEHS).
